Experimental data from PubChem BioAssay AID1948 (National Center for Advancing Translational Sciences (NCATS), 2009).
In all, about 110,000 compounds went through this assay and about 20 (0.02%) were called active. Another 2% or so got no clear call; they are omitted. The sample holds actives, similar compounds and a random draw of the others, so the mix is not that of the screen. Calls follow the shape of the dose curve; as a rule, active = well fitted activation curve with a large enough effect; inconclusive = small, poorly fitted or top-dose-only effect; inactive = no such curve, though single readings can be large or run the other way.

assay: qHTS Assay for Compounds that Induce Erasure of Genomic Imprints; settings: mouse ES Peg3-LacZ reporter, beta-gal luminescence, 40 h; series mostly up to 10.9 µM; activity change, positive = activation: at the top concentration;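 also: 0% = negative control wells on the plate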
From the text: qHTS Assay for Compounds that Induce Erasure of Genomic Imprints NIH Chemical Genomics Center [NCGC] NIH Molecular Libraries Screening Centers Network [MLSCN] Assay Submitter (PI): JEFFRIES, SEAN, NCGC, University of Cambridge NCGC Peg3 Imprinting Assay Overview Genomic imprinting is the epigenetic process whereby genes are expressed in a parent of origin fashion. […] Unlike some forms of epigenetic silencing that can be overcome by overexpression of transcription factors, genomic imprinting stably represses the expression of one allele despite potentially high levels of expression from the other allele. […] During mouse embryonic day 11.5 imprints are erased in PGCs so that sex specific imprints can be reestablished during gametogenesis. Embryonic germ (EG) cells can be derived from developing PGCs at embryonic day 11.5 and these cells often lack genomic imprints. […] Embryonic stem (ES) cells are a cell type similar to EG cells in phenotype and transcriptional profile, yet ES cells maintain genomic imprints. This similarity between ES and EG cells prompted us to use ES cells to look for factors which could induce imprint erasure. To investigate the stability of genomic imprinting, ES cells were derived from mice with an insertion of a LacZ-Neomycin reporter construct in the Peg3 locus. Peg3 is an imprinted locus where gene expression is restricted to the paternal allele. […] Using LacZ expression we are able to monitor the state of the Peg3 imprint. In order to dissect the mechanisms involved in imprint erasure using a forward chemical genetics approach we developed a cell based phenotype assay using an endogenous silence imprinted locus. This assay utilizes maternally inherited Peg3LacZ-Neo ES cells by monitoring the LacZ expression from the normally silent Peg3 allele. To facilitate screening, high-density feeder-free ES cell culture has been optimized so that ES cells can be grown in 1536 for over four days without feeding or washes. The assay uses a luminescence based read out for LacZ activity and is a homogenous assay optimal for HTS.
NCGC Peg3 Imprinting Assay Protocol Summary ES cell lines were derived from blastocysts taken from Peg3LacZ-Neo x129 matings. Lines were sexed and genotyped for the Peg3LacZ-Neo allele. Female cells carrying the reporter allele were used in this study. Cells were derived on a layer of mouse embryonic fibroblasts and passaged multiple times before switching to feeder free culture. Cells were maintained feeder free on gelatin coated dishes in DMEM/F12 media supplemented with 15% FBS, 2mM L-glutamine, 100 units/ml penicillin, 100ug/ml streptomycin, 0.1mM MEM nonessential amino acids, 1mM sodium pyruvate, 0.1% sodium bicarbonate, 0.1mM 2-Mercaptoethanol, and 400 units/ml leukemia inhibitory factor (LIF) at 37C with 5% CO2. The assay was performed in 1536-well format. A single luminescence read was taken at the end of the assay and the data was normalized by plate to internal negative controls. Maximum efficacy and AC50 values were calculated from dose-response data using the standard Hill equation. 1536 well plates were filled with 0.5ul of 0.1% gelatin per well, spun down and incubated for at least 30 min at 37C. The ES cells were then trypsini Peg3 1536-well assay protocol: (1)Plate 0.5ul/well 0.1% gelatin in white tissue culture treated 1536-well plates, spin and incubate at 37C for at least 30 min. (2)Add 5ul/well (300 cells) of ES cell suspension from freshly trypsinized cells and incubate at 37C, 5% CO2 for 40 hours. (3)Add 5ul/well of freshly prepared BetaGlo solution and incubate at room temperature for 5 minutes. (4)Read luminescence on the ViewLux plate reader. Keywords Genomic Imprinting, Germ Cells, Embryonic Stem Cell, DNA Methylation, Peg3, qHTS, NIH roadmap, NCGC

Activity change, positive = activation, inactive:
CCOC(=O)C1CCCN(C(=O)c2ccc3c(c2)sc2nc(-c4ccc(CC)cc4)cn23)C1 (centres undefined) -15.9%
CC1CCC(N2CC(=O)N(CCC3=CCCCC3)C(c3ccc(F)cc3)C2=O)CC1 (centres undefined) -12.5%
COc1cc(OC)c(NC(=O)N2CC3CCCN3c3ccccc32)cc1Cl (centres undefined) -4.34%
CCc1nonc1NC(=O)c1oc2ccc(Cl)cc2c1C -14.9%
COc1cccc(-c2nc(S(=O)(=O)c3ccc(C)cc3)c(NCc3ccccc3)o2)c1 4.59%
CCOC(=O)c1ccccc1NC(=O)c1nn(-c2ccc(OC)c(Cl)c2)c(=O)c2c1c1ccccc1n2C 22.8%
O=C(CSc1nc(Nc2ccc(F)c(F)c2)c2ccccc2n1)c1ccc(Cl)cc1 -13%
CCOc1ccccc1NC(=O)CCn1cnnn1 -3.05%
Cc1ccc(SCC(=O)Nc2ccc3oc(-c4ccccc4C)nc3c2)cc1 -13.5%
CCOC(=O)N1CCC(NC(=O)c2cnn(-c3cccc(C)c3)c2C2CCN(C(=O)OC(C)(C)C)CC2)CC1 -7.69%
COc1ccc(C(=O)c2oc3ccccc3c2NC(=O)COc2cccc(C)c2)cc1 -16.2%
CCC(Sc1nc2n[nH]c(C)c2c(=N)n1-c1ccccc1Cl)C(=O)N(CC)CC (centres undefined) -7.79%
COc1ccc(N2CCN(S(=O)(=O)c3ccc(-c4coc(C)n4)cc3)CC2)cc1 -7.96%
CCOC(=O)c1ccc(NC(=O)CC2C(=O)N(c3ccccc3)C(=O)N2Cc2cccs2)cc1 (centres undefined) 7.18%
COc1cc(C(=O)Nc2ccc(OCc3cc(=O)n4ccc(C)cc4n3)cc2)cc(OC)c1OC -13.3%
CCc1cccc(NC(=O)CSc2nccn2C)c1 -8.86%
COc1ccc(S(=O)(=O)NCCSc2nnnn2-c2ccccc2)cc1 -6.91%
CCOc1ccc(OCC)c(NC(=O)c2c(C)nn(-c3ccccc3)c2-n2cccc2)c1 -4.23%
Cc1c(Cl)cccc1NC(=O)C(=O)NCCc1csc2nc(-c3ccccc3F)nn12 -1.33%
CC(Sc1oc(-c2ccco2)nc1S(=O)(=O)c1ccc(Br)cc1)c1ccccc1 (centres undefined) -9.57%
Cc1cc(Cl)ccc1OCC(=O)N(Cc1ccc(N(C)C)cc1)C1CCS(=O)(=O)C1 (centres undefined) 10.5%
COc1ccc(Cc2nc3ccc(C(=O)NCc4ccccc4C)cc3o2)cc1 -10.1%
CC(=O)Nc1cc(C(=O)NCc2ccc(F)cc2Cl)ccc1Sc1ccc(Cl)cc1 3.52%
COc1ccc(-c2nc3ccccc3o2)cc1NC(=O)c1cc([N+](=O)[O-])ccc1N1CCOCC1 -12.3%
Cn1c(=O)c2c(nc(SCC(=O)Nc3ccc(F)cc3)n2Cc2ccccc2)n(C)c1=O -8.43%
CC(=O)OC1=C(C(C)=O)N(Cc2ccccc2)S(=O)(=O)c2ccccc21 -8.79%
CCOc1ccccc1NC(=O)Cn1c(=O)n(-c2cccc(C)c2)c(=O)c2c1c1cc(OC)ccc1n2C -9.1%
CCc1nn(CC(=O)NCC(C)c2ccccc2)c(=O)c2cc3occc3n12 (centres undefined) -4.37%
Fc1ccccc1Oc1ncnc2c1oc1ccccc12 13.2%
COc1ccc(OC)c(NC(=O)CN2CCCN(Cc3cc(C)ccc3C)S2(=O)=O)c1 -5.63%
O=C(Nc1c(C(=O)N2CCN(c3ccc(F)cc3)CC2)oc2ccccc12)c1ccco1 14.6%
COc1ccccc1CNCc1ccc(C(=O)O)s1 24.7%
O=C(C1CCC(Cn2c(=O)c3sccc3n(Cc3ccccc3F)c2=O)CC1)N1CCCCC1 (centres undefined) 9.72%
COc1ccc(OC)c(CNC(=O)CN2C(=O)CCn3nc(-c4cn(C)c5ccccc45)cc32)c1 -8.77%
COc1ccccc1CNC(=O)c1ccc(CS(=O)c2ccccc2Cl)o1 (centres undefined) -10.1%
CCN1CCc2nc3sc(C(=O)Nc4ccccc4OC(F)(F)F)c(N)c3cc2C1 -7.94%
COc1cc(OC)cc(-c2nc3nc(C)c(CCC(=O)Nc4ccc(C)cc4)c(C)n3n2)c1 -11.7%
CC1CCC2(CC1)N=C(c1ccccc1)C(=O)N2CC(=O)Nc1ccc(F)c(Cl)c1 (centres undefined) -6.53%
CCOc1ccc(NC(=O)c2cc(S(=O)(=O)N3CCCC3)c[nH]2)cc1 -5.17%
CC1CCN(S(=O)(=O)c2ccc3c(ccn3CCC(=O)NCc3ccc(N(C)C)cc3)c2)CC1 12%
Cc1c(C(=O)NCc2ccccc2Br)oc2ccc3c(c12)C(=O)CC(C)(C)O3 -7.58%
CCc1nn(CC(=O)N2CCN(c3ccc(Cl)cc3)CC2)c(=O)c2cc3occc3n12 13.7%
COc1ccc(CCn2cc3c(c2-c2ccc(Br)cc2)c(=O)n(C)c(=O)n3C)cc1OC -14%
Cc1ccccc1NC(=O)Cn1c(=O)n(CC2CCC(C(=O)NCCc3ccccc3)CC2)c(=O)c2ccccc21 (centres undefined) -6.05%
Cc1ccc2nc(COc3ccccc3NC(=O)Nc3ccc(F)c(Cl)c3)cc(=O)n2c1 -5.98%
CCOC(=O)c1c(N)n(-c2cccc(C)c2C)c2nc3ccccc3nc12 -12.5%
COc1ccc2c(c1)C=C(C(=O)NCc1cc(Br)ccc1OC)CO2 2.77%
COC(=O)c1cnc(N2CCN(c3ccccc3OC)CC2)c2ccccc12 2.25%
COc1ccc(Br)cc1C1CC(=O)Nc2c1c(C)nn2-c1nc(C)cc(C)n1 (centres undefined) -9.77%
